Screening data deposited in PubChem BioAssay by National Center for Advancing Translational Sciences (NCATS).
Rab9 prom act = Rab9 promoter activation; Huh7 Rab9 promoter-luciferase reporter, luminescence, 24 h; Potency, µM (series often up to 9.22 µM), for the others: top-dose activation, negative = inhibition, actives largely listed as activators; 320,000 tested, 2.8% active; also: % of control where 0% means no effect; nearly all actives have a fitted effect of over 60% in size
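Quantitative HTS format; Huh7 Rab9-luciferase reporter cells (1500/well) receive compound 2 h post-plating, incubate 24 h at 37 °C, then get luciferase reagent for 10 min before luminescence reading.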
FLuc modulator = inhibits or activates purified firefly luciferase, miR-21 counter-screen; purified FLuc, Km substrates, luminescence inhibition; Potency, µM (highest dose often 57.5 µM), inactives show top-dose activity change, negative = inhibition, usual class: inhibitors; 360,000 tested, 6.9% active; P08659;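 also: plate controls were vehicle for no effect and reference inhibitor for full effect; nearly all actives have a fitted effect of over 55% in size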
Target sequence (P08659 whole entry, looked up): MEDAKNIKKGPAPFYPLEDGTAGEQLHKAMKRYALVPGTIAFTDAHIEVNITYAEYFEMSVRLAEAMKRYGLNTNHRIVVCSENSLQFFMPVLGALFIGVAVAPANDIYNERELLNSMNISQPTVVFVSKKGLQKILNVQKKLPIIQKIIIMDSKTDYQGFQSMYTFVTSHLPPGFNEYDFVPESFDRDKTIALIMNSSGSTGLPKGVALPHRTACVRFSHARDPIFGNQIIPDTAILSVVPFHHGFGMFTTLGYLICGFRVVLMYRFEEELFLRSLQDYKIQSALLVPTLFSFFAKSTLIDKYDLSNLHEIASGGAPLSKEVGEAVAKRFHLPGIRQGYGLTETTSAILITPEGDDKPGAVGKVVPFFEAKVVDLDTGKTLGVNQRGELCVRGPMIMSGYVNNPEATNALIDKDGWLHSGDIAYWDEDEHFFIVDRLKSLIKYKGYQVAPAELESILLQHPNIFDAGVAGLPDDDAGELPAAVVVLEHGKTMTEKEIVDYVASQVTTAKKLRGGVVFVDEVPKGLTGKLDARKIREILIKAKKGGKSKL
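Biochemical qHTS of compounds, final roughly 60 µM downward over six points, against 10 nM purified firefly luciferase using Km concentrations of substrates (10 uM D-luciferin, 10 uM ATP) in Tris acetate pH 7.5 buffer; luminescence output.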
NPC1 prom act = activators of NPC1 promoter; Huh7 NPC1 promoter luciferase reporter, 24 h; Potency, µM (series often up to 9.22 µM), without a hit: top-dose activation, hits mostly activators; 320,000 tested, 2.4% active; AID 485313; also: % of control where 0% means no effect; nearly all actives have a fitted effect of over 60% in size
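Luciferase expression driven by the NPC1 promoter was measured in stably transfected Huh7 cells after a 24 h compound incubation, using a luciferase reagent and a luminescence read.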
KinaseGlo FLuc = blocks Kinase-Glo luciferase, a counter-screen artifact | Potency, µM (highest dose often 38.3 µM), inactives show at the top dose activity change, negative = inhibition, most hits filed as inhibitors | AID 1379 | Kinase-Glo luciferase, ATP luminescence, 8 min | Q27757 | 200,000 tested, 0.28% active; also: % is scaled to controls: 0 for no effect and ±100 for the full control effect; nearly all actives have a fitted effect of over 60% in size
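Substrate mix (final 50 mM imidazole pH 7.2, 50 mM KCl, 7 mM MgCl2, 10 uM ATP, 0.01% Tween 20, 0.05% BSA) plus pin-tool compound, then Kinase-Glo detection mix; 8 min ambient, luminescence read.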
ELG1 genotox = induces genotoxicity in HEK293T cells with luciferase-tagged ELG1. HEK293T ELG1-luciferase reporter, luminescence, 16 h. Potency, µM (highest dose often 46 µM), for the others: top-dose activity change, positive = activation, usual class: activators. 330,000 tested, 1.3% active; also: % of control where 0% means no effect; nearly all actives have a fitted effect of over 60% in size
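Step 1: seed 2,000 HEK293T ELG1-luciferase cells per well. Step 2: add compound or DMSO, incubate 16 hr at 37 °C. Step 3: ONE-Glo, 30 min at room temperature, read luminescence.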
SMN2 splice up = increases expression of the SMN2 splice variant; 210,000 tested, 2.8% active; Potency, µM (doses to about 46.1 µM), inactives show top-dose activity change, positive = activation, actives largely listed as activators; HEK293 SMN2-luciferase splicing reporter, luminescence, 30-36 h; AID 1458; also: % of control where 0% means no effect; nearly all actives have a fitted effect of over 55% in size
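qHTS luciferase splicing reporter: luminescence rises when SMN2 exon 7 is included in transfected HEK293 cells. Compound exposure lasted 30-36 h at 37C, with 4.5 mM final sodium butyrate as control, followed by a ONE-Glo read.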
* hit, by the source's call; ? = inconclusive; nt = no result given; [ ] = another dose, or the depositor's remark. Rows were chosen to be rich in hits. Some 7.4% of all compounds tested hit in one or more screens of this group. Calls follow the shape of the dose curve; as a rule, active = well fitted curve in the direction sought with a large enough effect; inconclusive = small, poorly fitted or top-dose-only effect, or another doubt; inactive = no such curve, though single readings can be large; an effect the other way counts as inactive or inconclusive. Potency is read from the fitted curve at half-maximal effect.

SMILES	Rab9 prom act	FLuc modulator	NPC1 prom act	KinaseGlo FLuc	ELG1 genotox	SMN2 splice up
CCn1c(/C(C#N)=C/c2ccccc2Cl)nc2ccccc21	nt	5.36µM*	nt	nt	nt	nt
OCC1O[C@@H](OC2C(O)C(CO)O[C@@]2(CO)O[C@@H]2OC(CO)C(O)C(O)C2O)C(O)C(O)C1O (stereo not given in full)	nt	nt	nt	-1.0%	nt	-2.3%
CCCc1nc2ccccc2n2c(-c3cccc(C)c3)c3c(=O)n(C)c(=O)n(C)c3c12	nt	-16.9%	nt	nt	nt	3.0%
Cn1cc([N+](=O)[O-])c(C(=O)N(Cc2ccccc2)Cc2ccccc2)n1	-0.1%	1.0%	-1.9%	1.6%	0.8%	-6.8%
CCc1sc(Nc2cccc(Cl)c2C)nc1-c1cc2cccc(OC)c2oc1=O	nt	-7.4%	nt	nt	nt	nt
COc1ccccc1NC(=O)Nc1ccncc1	-1.8%	3.8%	-3.3%	-11.8%	-12.9%	-34.3%
Cc1c(C)c2c(cc(C)c3c(-c4ccccc4)coc32)oc1=O	nt	?	nt	nt	nt	6.8%
CCOC(=O)c1cnn(-c2ncnc3c2oc2ccccc23)c1N	1.12µM*	1.07µM*	1.26µM*	-4.5%	1.64µM*	10µM*
CC(C)NC(=O)NC(=O)COc1ccc(Br)cc1Br	2µM*	1.2µM*	1µM*	0.8%	3.26µM*	2.51µM*
Cc1ccc(C(=O)Sc2cccccc2=O)cc1	-52.2%	3.01µM*	-39.3%	nt	6.51µM*	nt
Cc1sc2nc3c4ccccc4c(NCc4ccco4)nn3c(=O)c2c1C	2.82µM*	7.57µM*	?	-5.4%	7.08µM*	10µM*
CC(=O)c1cnc(Nc2ccc(C)cc2)s1	?	?	22.9%	0.2%	?	?
O=c1[nH]c(/C=C/c2ccccc2F)nc2ccccc12	0.251µM*	0.757µM*	?	nt	11.6µM*	nt
COc1ccc(CNc2ccc(-c3ccccc3OC)nn2)cc1	2.8%	-16.5%	11.2%	2.4%	0.9%	6.4%
CC(NCc1ccc([N+](=O)[O-])cc1)C1COc2ccccc2O1 (stereo not given)	2.8%	5.3%	3.8%	nt	-3.4%	nt
O=C(OCc1nc2ccccc2s1)c1ccc(Br)o1	-0.1%	?	-4.7%	3.0%	14.0%	19.0%
O=S(=O)(Cc1cc(-c2ccccc2Cl)no1)c1ccccc1	2.82µM*	16.9µM*	?	-0.7%	?	?
Cc1sc(NC(=O)c2ccco2)c(CN2CCN(c3ccccn3)CC2)c1C	9.9%	6.01µM*	8.3%	nt	4.1%	nt
CC(C)(C)c1ccc(C(=O)COC(=O)CN2C(=O)NC3(CCCC3)C2=O)cc1	0.3%	8.49µM*	-2.9%	nt	5.2%	nt
COc1ccc(-c2nsc3c(N4CCCCC4C)ncnc23)cc1 (stereo not given)	-43.7%	0.338µM*	-29.5%	-5.6%	-8.9%	-73.0%
C(=N\c1nc2ccccc2n1Cc1ccccc1)/c1cccs1	4.3%	13.5µM*	1.2%	-3.1%	-10.9%	-14.1%
CC(NC(=O)CCn1nc(-c2ccc(Cl)cc2)ccc1=O)c1ccccc1 (stereo not given)	-5.9%	-11.6%	-2.1%	6.5%	4.2%	-3.7%
c1ccc(-c2cnc(-c3ccc(-c4ncc(-c5ccccc5)o4)cc3)o2)cc1	nt	nt	nt	-2.8%[7.66 µM]	nt	21.5%[9.22 µM]
COc1ccccc1-c1c(C)nn2c(N)c(-c3ccc(Cl)cc3)cnc12	9.8%	?	1.2%	nt	0.5%	nt
CC(C)C(Nc1ncnc2c1oc1ccccc12)C(=O)O (stereo not given)	0.6%	-15.9%	-2.5%	nt	5.5%	nt
SMILES	Rab9 prom act	FLuc modulator	NPC1 prom act	KinaseGlo FLuc	ELG1 genotox	SMN2 splice up
COc1cc(Cl)c(C)cc1NC(=O)CN(C)C1CCS(=O)(=O)C1 (stereo not given)	nt	nt	nt	nt	-2.6%	nt
CC(=O)Oc1oc(-c2ccccc2)nc1C=Nc1ccc(N(C)C)cc1	-0.1%	2.2%	0.0%	nt	-6.1%	nt
O=C1/C(=C/c2ccc(F)cc2)CCC1C1CCCC1 (stereo not given)	26.5%	0.675µM*	?	-4.2%	?	9.9%
CCOC(=O)c1c(-c2ccccc2)cn2c(C)cc(C)nc12	2.82µM*	3.38µM*	3.16µM*	-0.5%	16.4µM*	11.2µM*
O=C(CCSc1ccc(Cl)cc1)NC1CCCC1	1.9%	-2.3%	-1.7%	nt	-1.1%	nt
COc1ccc2cnn(-c3ccc(C)cc3)c(=O)c2c1OC	?	23.9µM*	?	-3.1%	14.6µM*	27.1%
C/C(=N/NS(=O)(=O)c1ccccc1)c1ccc(Cl)cc1	-3.2%	1.8%	0.0%	-1.4%	-2.7%	-15.8%
C=CCn1c(=O)c(C(=O)Nc2ccccc2C)c(O)c2ccccc21	3.98µM*	?	3.98µM*	nt	?	nt
CNC(=O)c1sc(-c2ccccc2)nc1C	13.3%	?	26.4%	-11.3%	?	-0.5%
CC(=O)NS(=O)(=O)c1ccc(N=NN2CCCCC2)cc1	1.5%	1.6%	-1.8%	-2.5%	1.8%	2.3%
CCC(=O)NC(=S)Nc1ccc(NC(=S)NC(=O)c2ccc(C)cc2)cc1	-4.1%	0.8%	-6.8%	0.1%	?	-1.5%
CC(C)n1cc(/C=N/Nc2ccc(Cl)c(C(=O)O)c2)c2ccccc21	1.58µM*	13.5µM*	1.78µM*	nt	8.2µM*	nt
CC(=O)N1CCc2cc(S(=O)(=O)CCC(=O)Nc3ccc(Cl)cc3F)ccc21	-0.5%	0.6%	1.2%	nt	-0.6%	nt
CC(=O)c1sc(Nc2nc3ccc(F)cc3s2)nc1C	1.78µM*	3.38µM*	2.82µM*	-6.0%	2.8%	12.6µM*
O=C(Nc1ccc2nn(-c3ccc(F)cc3)nc2c1)c1cccnc1	27.0%	-18.4%	19.5%	-0.9%	8.7%	7.9%
O=C(N/N=C/c1ccc(-c2cccc(C(F)(F)F)c2)o1)c1ccccc1Br	1.2%	21.3µM*	7.7%	-0.3%	-1.0%	-25.1%
Cc1cccc(NC(=O)CNC(=O)CSc2nnc(C(F)(F)F)n2C)c1C	-5.2%	1.7%	0.2%	nt	2.1%	nt
CN(C)c1ccc(C(=O)n2nnc3ccccc32)cc1	2.4%	0.135µM*	4.6%	?	?	2.5%
O=C(NC(=S)NCC1CCCO1)c1ccccc1Br (stereo not given)	-2.6%	0.8%	-4.2%	-2.8%	5.5%	2.5%
CCOc1cc(/C=C2\SC(=S)N(NC(=O)c3cccnc3)C2=O)ccc1O	-2.0%	26.9µM*	0.2%	-6.3%	0.0%	-1.7%
COc1ccc(NC(=O)C2=Cc3ccccc3OC2)cc1	0.562µM*	1.51µM*	0.398µM*	-1.6%	0.517µM*	7.94µM*
COc1ccc(Nc2nc(N)nc(CSc3nc4cc(OC)ccc4s3)n2)cc1	nt	?	nt	nt	nt	-68.4%
Cc1ccc(NC(=O)COc2ccc3c(c2)OCO3)c(Cl)c1	?	1.51µM*	2.82µM*	nt	?	nt
CC1CC(C)CN(C(=O)COC(=O)c2ccc3ccccc3n2)C1 (stereo not given)	-1.8%	nt	8.1%	nt	0.2%	nt
Clc1ccc(OCc2nnc(-c3ccccc3Br)o2)c(Cl)c1	3.98µM*	6.01µM*	3.16µM*	0.4%	?	?
Cn1c(NC(=O)/C=C\c2ccccc2)cc(=O)n(C)c1=O	3.55µM*	?	29.8%	-4.1%	?	nt
